Assay [1] in a line: ATG_GLI_CIS: Attagene CIS-FACTORIAL HepG2 Assay for human Zinc Finger Protein GLI1 (AID 2282945). To be noted: HepG2, Attagene cis-factorial reporter mRNA, GLI element; actives raise or lower the signal. The essentials:
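HepG2 cells transiently transfected with cis-promoter multiplexed reporter units report endogenous transcription factor activity. After 24 h chemical exposure, reporter mRNA was quantified by RT-PCR, 6-FAM labelling, HpaI digestion and capillary electrophoresis, with bidirectional fitting against DMSO.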

The nature of assay [2]: ATG_GRE_CIS: Attagene CIS-FACTORIAL HepG2 Assay for human Glucocorticoid Response Elements (GRE) (AID 2282947). Particulars: HepG2 GRE cis-reporter, Attagene multiplex mRNA; actives raise or lower the signal. The essentials:
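HepG2 cells transiently transfected with multiple cis-promoter reporter units measure endogenous TF activity; 24 h compound exposure. Reporter mRNA quantified by RT-PCR, FAM labelling, HpaI digestion and capillary electrophoresis; bidirectional fit vs DMSO baseline.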

A short description of assay [3]: ATG_ISRE_CIS: Attagene CIS-FACTORIAL HepG2 Assay for human Interferon Regulatory Factor 1 (IRF1) binding to an Interferon-Stimulated Response Element (ISRE) (AID 2282948). Particulars: HepG2 ISRE cis-reporter (Attagene), mRNA transcription readout; actives raise or lower the signal. The essentials: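 Transfected HepG2 (multiple reporter transcription units, cis elements) dosed 24 h. RNA → oligo(dT) RT → PCR → 6-FAM primer extension → HpaI → CE. DMSO = negative control/baseline.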

The nature of assay [4]: ATG_M_32_CIS: Attagene CIS-FACTORIAL HepG2 Assay for M32 Transcription Factor (Internal Marker) (AID 2282949).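 Further: background control marker of the multiplexed CIS panel rather than a real target.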 To be noted: HepG2 Attagene cis-factorial M32 reporter, mRNA; actives raise or lower the signal. The essentials: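 Internal background marker read-out: RT-PCR/capillary electrophoresis fluorescence of reporter transcripts from transiently transfected HepG2 cells after 24 h chemical exposure. Activity fitted bidirectionally relative to DMSO negative control.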

A short description of assay [5]: ATG_M_06_CIS: Attagene CIS-FACTORIAL HepG2 Assay for M06 Transcription Factor (Internal Marker) (AID 2282950). To be noted: HepG2 Attagene CIS-FACTORIAL M06 internal marker reporter; actives raise or lower the signal. The essentials: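 Terse: HepG2, transient MRTU transfection (FuGene 6), 24 h dosing; total RNA, oligo(dT) RT, PCR, FAM label, HpaI cut, capillary electrophoresis; bidirectional fit vs DMSO baseline; background-control endpoint.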

The target of assay [6] is Hypoxia-inducible factor 1-alpha (Homo sapiens) (UniProt Q16665). In words: ATG_HIF1a_CIS: Attagene CIS-FACTORIAL HepG2 Assay for human Hypoxia Inducible Factor 1 (HIF1A) (AID 2282951). Particulars: HepG2 Attagene cis-factorial HIF1a reporter transcription; actives raise or lower the signal. The essentials:
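Endogenous-TF cis reporter readout, human HepG2 cells, 24 h incubation; mRNA detected via RT-PCR and capillary electrophoresis fluorescence; DMSO-normalised bidirectional fitting.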

Assay [7] has as its target Hepatocyte nuclear factor 6 (Homo sapiens) (UniProt Q9UBC0). In words: ATG_HNF6_CIS: Attagene CIS-FACTORIAL HepG2 Assay for human Hepatocyte Nuclear Factor 6 (HNF6) (AID 2282952). Particulars: HepG2 Attagene cis-factorial HNF6 reporter transcription; actives raise or lower the signal. The essentials: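 HepG2 cells transiently transfected with cis-element-driven multiplexed reporter units measuring endogenous transcription factor activity. After 24 h exposure, reporter mRNA quantified by RT-PCR, FAM-labelled fragments and capillary electrophoresis; bidirectional fitting versus DMSO.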

The target of assay [8] is Heat shock factor protein 1 (Homo sapiens) (UniProt Q00613). The assay is described as follows: ATG_HSE_CIS: Attagene CIS-FACTORIAL HepG2 Assay for human Heat Shock Transcription Factor 1 (HSE) (AID 2282953). To be noted: HepG2 HSE cis-reporter, Attagene RNA transcription; actives raise or lower the signal. The essentials:
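Read-out: fluorescence of reporter-specific RT-PCR fragments separated by capillary electrophoresis. HepG2 carrying transfected cis-element reporter units; 24 h dosing; activity fitted in both directions relative to DMSO baseline.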

Assay [9] is described as follows: ATG_MRE_CIS: Attagene CIS-FACTORIAL HepG2 Assay for human Metal Responsive Element (MRE) (AID 2282954). To be noted: HepG2 MRE cis-reporter transcription, Attagene multiplex; actives raise or lower the signal. The essentials: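 HepG2 cells transiently transfected with multiple cis-element reporter units measure endogenous MTF1-driven transcription. After 24 h compound exposure, reporter mRNA is quantified by RT-PCR with 6-FAM labelling, HpaI digestion and capillary electrophoresis; bidirectional fits versus DMSO.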

Assay [10] can be described thus: ATG_PBREM_CIS: Attagene CIS-FACTORIAL HepG2 Assay for human Phenobarbital-responsive Enhancer Module (PBREM) (AID 2282955). Particulars: HepG2 PBREM cis-reporter, Attagene multiplexed transcription; actives raise or lower the signal. The essentials: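 Readout: reporter mRNA, fluorescent RT-PCR fragments separated by capillary electrophoresis. System: HepG2 transiently transfected with cis-regulated reporter units. Exposure: 24 h. Analysis: bidirectional, DMSO baseline.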

For assay [11], the target named is Paired box protein Pax-6 (Homo sapiens) (UniProt P26367). The assay is described as follows: ATG_Pax6_CIS: Attagene CIS-FACTORIAL HepG2 Assay for human Paired Box 6 (PAX6) (AID 2282956). Particulars: HepG2 CIS-FACTORIAL PAX6 reporter transcription, RNA readout; actives raise or lower the signal. The essentials: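 Transient MRTU transfection of HepG2 → compound exposure 24 h → TriZol RNA, oligo(dT) RT → PCR, 6-FAM primer extension, HpaI cut → capillary electrophoresis; activity fitted both directions against DMSO.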

The nature of assay [12]: ATG_PXRE_CIS: Attagene CIS-FACTORIAL HepG2 Assay for human Pregnane X Receptor Element (PXRE) (AID 2282957). To be noted: HepG2 Attagene CIS-FACTORIAL PXRE reporter, mRNA; actives raise or lower the signal. The essentials: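 HepG2 cells transiently transfected with cis-element-driven multiplexed reporter units; after 24 h chemical exposure, reporter mRNA measured by RT-PCR, 6-FAM labelling, HpaI digestion and capillary electrophoresis. Bidirectional fitting relative to DMSO.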

Assay [13] can be described thus: ATG_PPRE_CIS: Attagene CIS-FACTORIAL HepG2 Assay for human Peroxisome Proliferator-activated Response Element (PPRE) (AID 2282958). Particulars: HepG2 PPRE cis-element reporter, Attagene transcription factor profiling; actives raise or lower the signal. The essentials:
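After human HepG2 hepatoma cells were transiently transfected with cis-promoter reporter constructs, they were exposed to test chemicals for 24 hours. Reporter RNA was then reverse-transcribed, PCR-amplified, FAM-labeled, HpaI-digested and quantified by capillary electrophoresis.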

A short description of assay [14]: ATG_RORE_CIS: Attagene CIS-FACTORIAL HepG2 Assay for human RAR-related Orphan Receptor Element (RORE) (AID 2282959). Particulars: HepG2 Attagene cis-factorial RORE reporter, mRNA; actives raise or lower the signal. The essentials:
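Measured here: transcript induction of a cis-regulated reporter in HepG2 cells transiently transfected via FuGene 6. After 24 h, RNA was processed by RT-PCR and fluorescent capillary electrophoresis; DMSO defined baseline activity.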

Assay [15] in a line: ATG_Sox_CIS: Attagene CIS-FACTORIAL HepG2 Assay for human SRY-box transcription factor (SOX) (AID 2282960). To be noted: HepG2 Attagene cis-factorial SOX reporter, mRNA; actives raise or lower the signal. The essentials:
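Using transiently transfected HepG2 cells, reporter transcription driven by cis elements was assessed 24 h after dosing. Signal was fluorescence of capillary-separated RT-PCR products, with DMSO defining baseline activity.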

For assay [16], the target named is Transcription factor Sp1 (Homo sapiens) (UniProt P08047). The assay is described as follows: ATG_Sp1_CIS: Attagene CIS-FACTORIAL HepG2 Assay for human Specificity Protein 1 (Sp1) (AID 2282961). To be noted: HepG2 Sp1 cis-reporter transcription, actives raise or lower the signal. The essentials: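 After transient transfection of HepG2 cells with cis-promoter reporter units and 24 h chemical treatment, reporter transcripts were quantified by RT-PCR and capillary electrophoresis fluorescence. Gain- and loss-of-signal fitted against DMSO.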

Assay [17] is described as follows: ATG_SREBP_CIS: Attagene CIS-FACTORIAL HepG2 Assay for human Sterol Regulatory Element Binding (SREBP) (AID 2282962). Particulars: HepG2 Attagene cis-factorial SREBP reporter, mRNA; actives raise or lower the signal. The essentials:
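Transfected HepG2 (cis-regulated reporter library, endogenous TFs) → compound 24 h → total RNA → oligo(dT) RT → reporter-specific PCR → FAM primer extension, HpaI cut → CE fluorescence. Fit bidirectional vs DMSO.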

Assay [18] addresses Signal transducer and activator of transcription 3 (Homo sapiens) (UniProt P40763). The assay is described as follows: ATG_STAT3_CIS: Attagene CIS-FACTORIAL HepG2 Assay for human Signal Transducer and Activator of Transcription 3 (STAT3) (AID 2282963). To be noted: HepG2, Attagene cis-factorial STAT3 reporter transcription; actives raise or lower the signal. The essentials:
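HepG2 cells transiently transfected with cis-element-driven multiple reporter transcription units; after 24 h chemical exposure, reporter mRNA measured by RT-PCR, 6-FAM primer-extension labelling, HpaI digestion and capillary electrophoresis. Bidirectional fitting versus DMSO baseline.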

A short description of assay [19]: ATG_TA_CIS: Attagene CIS-FACTORIAL HepG2 Assay for human TA Basal Promoter (AID 2282964). Particulars: HepG2 Attagene CIS-factorial TA basal promoter reporter; actives raise or lower the signal. The essentials:
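Transfected HepG2, 24 h compound exposure; RNA → RT-PCR → FAM primer extension → HpaI cut → CE fluorescence. Gain/loss-of-signal fitted against DMSO negative control. Background-control readout.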

A short description of assay [20]: ATG_TCF_b_cat_CIS: Attagene CIS-FACTORIAL HepG2 Assay for human T-Cell-Factor with beta-catenin (TCF/b-cat) (AID 2282965). Particulars: HepG2 TCF/beta-catenin cis-reporter transcription, actives raise or lower the signal. The essentials: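 HepG2 cells transiently transfected with multiple cis-promoter-regulated reporter transcription units, so endogenous transcription factor activity is measured. Reporter mRNA read 24 hours after dosing by RT-PCR, fluorescent labelling and capillary electrophoresis; bidirectional fitting against DMSO.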

The source made the active and inactive calls. How the source made its calls: active means hit-call score of the fitted dose curve at least 0.9, where 1 is the maximum; inactive means score below 0.9.

Chain of Hepatocyte nuclear factor 6 (Homo sapiens) (Q9UBC0 whole entry, looked up, the tested form may be a part): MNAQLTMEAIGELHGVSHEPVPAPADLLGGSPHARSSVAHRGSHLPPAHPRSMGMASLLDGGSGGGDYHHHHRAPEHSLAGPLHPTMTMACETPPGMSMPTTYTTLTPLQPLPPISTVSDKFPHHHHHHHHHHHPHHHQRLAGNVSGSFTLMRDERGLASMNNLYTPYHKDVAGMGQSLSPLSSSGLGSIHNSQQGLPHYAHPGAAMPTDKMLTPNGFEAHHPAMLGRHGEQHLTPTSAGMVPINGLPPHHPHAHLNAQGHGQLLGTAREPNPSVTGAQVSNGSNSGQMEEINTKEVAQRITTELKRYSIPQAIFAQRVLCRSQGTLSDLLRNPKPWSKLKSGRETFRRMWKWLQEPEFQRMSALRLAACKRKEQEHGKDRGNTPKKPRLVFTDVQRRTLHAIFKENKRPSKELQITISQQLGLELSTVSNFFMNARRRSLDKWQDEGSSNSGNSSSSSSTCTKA
Chain of Transcription factor Sp1 (Homo sapiens) (P08047 whole entry, looked up): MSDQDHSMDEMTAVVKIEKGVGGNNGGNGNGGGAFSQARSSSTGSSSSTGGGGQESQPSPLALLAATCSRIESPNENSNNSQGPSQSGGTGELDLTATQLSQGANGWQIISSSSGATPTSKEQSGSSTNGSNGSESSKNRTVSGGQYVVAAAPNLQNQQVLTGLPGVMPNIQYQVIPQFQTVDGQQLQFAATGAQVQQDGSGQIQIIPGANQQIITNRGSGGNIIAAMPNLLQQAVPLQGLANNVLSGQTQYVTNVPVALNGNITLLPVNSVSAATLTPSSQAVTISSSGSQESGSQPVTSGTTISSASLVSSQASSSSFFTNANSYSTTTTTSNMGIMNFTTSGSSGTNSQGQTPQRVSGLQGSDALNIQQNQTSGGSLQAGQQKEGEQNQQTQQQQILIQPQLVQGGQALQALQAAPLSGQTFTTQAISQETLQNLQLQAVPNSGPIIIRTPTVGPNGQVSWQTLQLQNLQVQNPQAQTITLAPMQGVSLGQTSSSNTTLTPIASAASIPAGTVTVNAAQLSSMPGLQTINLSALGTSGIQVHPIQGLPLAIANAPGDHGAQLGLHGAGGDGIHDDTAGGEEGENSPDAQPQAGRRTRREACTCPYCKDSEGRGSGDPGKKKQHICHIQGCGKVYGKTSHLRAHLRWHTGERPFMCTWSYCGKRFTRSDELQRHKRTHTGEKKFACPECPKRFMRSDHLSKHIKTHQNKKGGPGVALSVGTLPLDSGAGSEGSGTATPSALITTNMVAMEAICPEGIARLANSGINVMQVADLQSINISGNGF
Chain of Signal transducer and activator of transcription 3 (Homo sapiens) (P40763 whole entry, looked up): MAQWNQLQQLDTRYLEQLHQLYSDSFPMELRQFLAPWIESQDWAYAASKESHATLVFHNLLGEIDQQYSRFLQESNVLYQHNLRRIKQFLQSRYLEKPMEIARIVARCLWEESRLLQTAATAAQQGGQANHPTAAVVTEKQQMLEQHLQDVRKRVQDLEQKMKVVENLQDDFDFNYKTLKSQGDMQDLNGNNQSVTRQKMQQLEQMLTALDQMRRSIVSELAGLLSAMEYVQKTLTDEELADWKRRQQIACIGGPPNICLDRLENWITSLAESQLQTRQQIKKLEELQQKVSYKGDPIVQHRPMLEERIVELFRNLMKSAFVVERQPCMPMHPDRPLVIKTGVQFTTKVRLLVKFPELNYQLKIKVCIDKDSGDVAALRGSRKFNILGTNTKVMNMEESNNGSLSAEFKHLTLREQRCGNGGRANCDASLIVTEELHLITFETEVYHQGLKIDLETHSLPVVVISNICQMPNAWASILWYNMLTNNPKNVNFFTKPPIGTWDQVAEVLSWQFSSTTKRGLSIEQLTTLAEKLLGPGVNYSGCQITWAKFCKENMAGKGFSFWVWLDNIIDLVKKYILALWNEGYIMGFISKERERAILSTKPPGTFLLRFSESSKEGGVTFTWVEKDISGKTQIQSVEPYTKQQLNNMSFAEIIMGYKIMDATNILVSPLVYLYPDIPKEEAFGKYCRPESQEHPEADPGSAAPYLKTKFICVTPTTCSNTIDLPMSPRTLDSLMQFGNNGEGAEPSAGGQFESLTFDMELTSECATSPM
Chain of Paired box protein Pax-6 (Homo sapiens) (P26367 whole entry, looked up): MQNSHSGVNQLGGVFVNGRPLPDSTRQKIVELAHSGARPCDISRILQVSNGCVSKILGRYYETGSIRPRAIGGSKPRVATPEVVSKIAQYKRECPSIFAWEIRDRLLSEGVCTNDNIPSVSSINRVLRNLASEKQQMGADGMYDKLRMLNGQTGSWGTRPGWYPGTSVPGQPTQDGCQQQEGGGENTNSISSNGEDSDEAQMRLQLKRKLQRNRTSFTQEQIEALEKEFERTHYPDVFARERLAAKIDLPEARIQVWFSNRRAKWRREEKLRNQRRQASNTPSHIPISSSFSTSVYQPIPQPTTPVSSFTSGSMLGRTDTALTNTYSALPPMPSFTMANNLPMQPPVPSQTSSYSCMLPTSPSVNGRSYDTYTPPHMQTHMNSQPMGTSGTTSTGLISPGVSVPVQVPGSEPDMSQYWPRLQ
Chain of Hypoxia-inducible factor 1-alpha (Homo sapiens) (Q16665 whole entry, looked up): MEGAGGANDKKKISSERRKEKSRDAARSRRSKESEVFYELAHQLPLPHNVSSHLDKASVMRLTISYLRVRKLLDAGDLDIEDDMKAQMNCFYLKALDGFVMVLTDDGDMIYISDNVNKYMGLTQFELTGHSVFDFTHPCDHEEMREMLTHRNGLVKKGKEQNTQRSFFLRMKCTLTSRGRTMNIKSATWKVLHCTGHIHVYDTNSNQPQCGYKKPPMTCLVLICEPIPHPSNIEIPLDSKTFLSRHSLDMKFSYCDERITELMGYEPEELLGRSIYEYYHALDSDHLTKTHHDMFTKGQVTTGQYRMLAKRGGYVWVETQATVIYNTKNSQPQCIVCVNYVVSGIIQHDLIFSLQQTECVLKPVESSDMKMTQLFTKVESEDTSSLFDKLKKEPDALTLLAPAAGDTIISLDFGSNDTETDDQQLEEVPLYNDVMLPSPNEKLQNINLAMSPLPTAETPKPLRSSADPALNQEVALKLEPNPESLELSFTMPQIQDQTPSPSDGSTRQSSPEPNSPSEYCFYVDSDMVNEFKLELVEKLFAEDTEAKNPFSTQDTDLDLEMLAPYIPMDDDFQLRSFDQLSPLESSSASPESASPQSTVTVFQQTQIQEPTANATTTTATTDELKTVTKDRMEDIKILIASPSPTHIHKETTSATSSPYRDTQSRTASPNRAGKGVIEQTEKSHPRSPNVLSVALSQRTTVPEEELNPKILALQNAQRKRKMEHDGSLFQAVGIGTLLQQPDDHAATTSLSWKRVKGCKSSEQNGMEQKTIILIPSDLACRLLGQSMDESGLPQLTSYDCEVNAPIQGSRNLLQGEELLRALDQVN
Chain of Heat shock factor protein 1 (Homo sapiens) (Q00613 whole entry, looked up, the tested form may be a part): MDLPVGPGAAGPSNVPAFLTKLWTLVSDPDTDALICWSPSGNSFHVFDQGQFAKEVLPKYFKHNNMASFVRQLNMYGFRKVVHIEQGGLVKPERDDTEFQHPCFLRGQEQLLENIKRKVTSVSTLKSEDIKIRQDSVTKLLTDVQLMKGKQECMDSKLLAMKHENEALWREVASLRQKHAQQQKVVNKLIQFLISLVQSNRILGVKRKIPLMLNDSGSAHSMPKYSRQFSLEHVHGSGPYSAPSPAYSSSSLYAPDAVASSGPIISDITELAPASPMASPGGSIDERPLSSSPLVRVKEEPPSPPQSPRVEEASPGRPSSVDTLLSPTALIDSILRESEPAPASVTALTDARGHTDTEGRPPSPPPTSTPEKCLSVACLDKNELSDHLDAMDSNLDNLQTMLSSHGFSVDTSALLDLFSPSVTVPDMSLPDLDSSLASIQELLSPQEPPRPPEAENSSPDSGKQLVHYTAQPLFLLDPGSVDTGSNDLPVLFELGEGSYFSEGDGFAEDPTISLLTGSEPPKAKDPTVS

Turning to `CCOc1nc(NC)nc(NC(=O)NS(=O)(=O)c2ccccc2C(=O)OC)n1`, the compound was classed as inactive in assay [1], in assay [2], in [3], in [4], in [5] and in [6]. For the same compound, the call in [7], in assay [8], in assay [9], in [10], in assay [11] and in assay [12] was inactive. Further, the compound was called inactive in assay [13], in assay [14], in assay [15], in [16], in assay [17] and in assay [18]. In addition, the compound was classed as inactive in [19] and in [20].
`CNC(=O)CSP(=S)(OC)OC`: the call in [1], in assay [3], in [4], in [5], in assay [6] and in assay [7] was inactive. Further, the compound was called inactive in [8], in [9], in [10], in assay [11], in assay [12] and in [13]. In addition, the compound was called inactive in [14], in [15], in [16], in [17], in assay [18] and in [19]. The compound was called inactive in [20].
Turning to `Clc1ccccc1-c1nnc(-c2ccccc2Cl)nn1`, the outcome in [1], in assay [3], in [4], in [5], in [6] and in assay [7] was inactive. For the same compound, the outcome in assay [8], in assay [9], in [10], in assay [11], in [12] and in assay [14] was inactive. Further, the outcome in assay [15], in assay [16], in assay [17], in assay [18], in [19] and in [20] was inactive. For the same compound, the AC50 (in general, the concentration giving half of the maximal activity seen) in assay [13] was 8.03 µM (active).
